Experimental data reported in PubChem BioAssay (NCATS).
Records with an inconclusive call do not appear. The source made the active and inactive calls. Calls come from the whole dose curve; as a rule, active = well fitted curve in the direction sought with a large enough effect; inconclusive = small, poorly fitted or top-dose-only effect, or another doubt; inactive = no such curve, though single readings can be large; an effect the other way counts as inactive or inconclusive.

Assays:
[1] = Quantitative High-Throughput drug screen in 47 multiple myeloma cell lines against the NCATS MIPE library collection: KMS26_JCRB cell viability assay (AID 1918975); note: nearly all actives have a fitted effect of over 45% in size
Summary of the method: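 Steps: seed 500 cells per well; pin-transfer MIPE 4.0 library; incubate 48 h at 37C, 5% CO2, humidified; add CellTiter-Glo, 5 min room temperature; read luminescence.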

[2] = Quantitative High-Throughput drug screen in 47 multiple myeloma cell lines against the NCATS MIPE library collection: MMM1_PLB cell viability assay (AID 1918976); note: nearly all actives have a fitted effect of over 35% in size
Summary of the method: (§1)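 MIPE 4.0 approved/investigational drugs; 500 cells/well; 48 h 37 °C humidified 5% CO2; CTG luminescence readout; DMSO = 100%, media = 0% viability.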

[3] = Quantitative High-Throughput drug screen in 47 multiple myeloma cell lines against the NCATS MIPE library collection: MOLP8_DSMZ cell viability assay (AID 1918977); note: nearly all actives have a fitted effect of over 45% in size
Summary of the method: as §1

[4] = Quantitative High-Throughput drug screen in 47 multiple myeloma cell lines against the NCATS MIPE library collection: OCIMY1_PLB cell viability assay (AID 1918979); note: nearly all actives have a fitted effect of over 35% in size
Summary of the method: as §1

[5] = Quantitative High-Throughput drug screen in 47 multiple myeloma cell lines against the NCATS MIPE library collection: MM1S_ATCC cell viability assay (AID 1918980); note: nearly all actives have a fitted effect of over 45% in size
Summary of the method: as §1

[6] = Quantitative High-Throughput drug screen in 47 multiple myeloma cell lines against the NCATS MIPE library collection: MM1R_ATCC cell viability assay (AID 1918981); note: nearly all actives have a fitted effect of over 35% in size
Summary of the method: as §1

[7] = Quantitative High-Throughput drug screen in 47 multiple myeloma cell lines against the NCATS MIPE library collection: LP1_DSMZ cell viability assay (AID 1918982); note: nearly all actives have a fitted effect of over 35% in size
Summary of the method: as §1

[8] = Quantitative High-Throughput drug screen in 47 multiple myeloma cell lines against the NCATS MIPE library collection: KMS28PE_JCRB cell viability assay (AID 1918983); note: nearly all actives have a fitted effect of over 35% in size
Summary of the method: as §1

[9] = Quantitative High-Throughput drug screen in 47 multiple myeloma cell lines against the NCATS MIPE library collection: L363_DSMZ cell viability assay (AID 1918984); note: nearly all actives have a fitted effect of over 40% in size
Summary of the method: as §1

[10] = Quantitative High-Throughput drug screen in 47 multiple myeloma cell lines against the NCATS MIPE library collection: NCIH929_DSMZ cell viability assay (AID 1918978); note: nearly all actives have a fitted effect of over 35% in size
Summary of the method: as §1

Measured: Potency
Potency is the fitted concentration of half-maximal effect.

COc1ccc(-c2cc3c(C)nc(N)nc3n(C3CCC(OCCO)CC3)c2=O)cn1 (centres undefined)
active: [1] 148 nM | [2] 14.8 nM | [3] 37.2 nM | [4] 83.3 nM | [5] 37.2 nM | [6] 14.8 nM | [7] 14.8 nM | [8] 33.2 nM | [9] 10.5 nM

CCCCOc1c(C(=O)c2c(F)cc(C)cc2F)cnc2n[nH]cc12
active: [1] 3720 nM | [2] 5260 nM | [3] 2960 nM | [10] 1320 nM | [5] 2090 nM | [6] 3720 nM | [7] 3320 nM | [8] 5900 nM | [9] 3320 nM

CC(C)(O)c1cc2nc(-c3cnc(N)nc3)nc(N3CCOCC3)c2s1
active: [1] 132 nM | [2] 46.9 nM | [3] 29.6 nM | [4] 29.6 nM | [5] 66.2 nM | [6] 66.2 nM | [7] 13.2 nM | [8] 37.2 nM

NC1(Cc2ccc(Cl)cc2)CCN(c2ncnc3[nH]ccc23)CC1
active: [1] 6620 nM | [2] 526 nM | [3] 8330 nM | [10] 935 nM | [5] 1870 nM | [6] 5900 nM | [8] 5260 nM | [9] 1870 nM

O=C(Nc1nc2cccc(-c3ccc(CN4CCS(=O)(=O)CC4)cc3)n2n1)C1CC1
active: [1] 13200 nM | [2] 9350 nM | [3] 14800 nM | [5] 20900 nM | [6] 14800 nM | [7] 20900 nM | [8] 13200 nM

CCN1CCN(CC(=O)Nc2ccc(-c3cccc4c(=O)cc(N5CCOCC5)oc34)c3sc4ccccc4c23)CC1
active: [1] 1320 nM | [2] 2350 nM | [3] 526 nM | [10] 187 nM | [5] 7430 nM | [6] 1480 nM | [7] 1480 nM | [8] 5260 nM | [9] 33.2 nM

COc1cc(=C2C=c3ccccc3=N2)[nH]c1=Cc1[nH]c(C)cc1C
active: [1] 2350 nM | [2] 2090 nM | [3] 469 nM | [4] 3720 nM | [5] 4180 nM | [6] 1050 nM | [7] 743 nM

CC(NCc1ccc2c(c1)nc(NC(=O)c1ccc(-c3cn[nH]c3)s1)n2CC(C)(C)O)C(C)(C)C (centres undefined)
active: [1] 743 nM | [2] 118 nM | [3] 209 nM | [10] 235 nM | [5] 332 nM | [6] 469 nM | [7] 469 nM | [8] 469 nM | [9] 105 nM

O=C(c1ccc(Nc2nccc(-c3cc4ccccc4s3)n2)cc1)N1CCC(N2CCCC2)CC1
active: [1] 16600 nM | [2] 20900 nM | [3] 13200 nM | [10] 5900 nM | [5] 20900 nM | [7] 20900 nM | [8] 16600 nM | [9] 1480 nM

Cc1ccc(C(N)=O)cc1Nc1nccc(-c2cn(C(C)C)c3cnccc23)n1
active: [1] 10500 nM | [2] 16600 nM | [3] 4690 nM | [10] 2960 nM | [5] 7430 nM | [7] 8330 nM | [8] 13200 nM | [9] 2640 nM

Cc1ccc(C(=O)Nc2ccc(CN3CCN(C)CC3)c(C(F)(F)F)c2)cc1C#Cc1cnc2cccnn12
active: [1] 6620 nM | [2] 7430 nM | [3] 833 nM | [10] 935 nM | [5] 4690 nM | [6] 3320 nM | [7] 5900 nM | [8] 5900 nM | [9] 833 nM

O=C(Cc1ccc(-c2ccc(OCCN3CCOCC3)cc2)cn1)NCc1ccccc1
active: [1] 83.3 nM | [2] 14800 nM | [3] 83.3 nM | [10] 93.5 nM | [5] 132 nM | [6] 187 nM | [7] 41.8 nM | [9] 14.8 nM

CN(c1ncccc1CNc1nc(Nc2ccc3c(c2)CC(=O)N3)ncc1C(F)(F)F)S(C)(=O)=O
active: [1] 7430 nM | [2] 7430 nM | [3] 4180 nM | [4] 13200 nM | [5] 6620 nM | [7] 8330 nM | [8] 9350 nM | [9] 2640 nM

O=C(C=Cc1cccc(S(=O)(=O)Nc2ccccc2)c1)NO
active: [1] 8550 nM | [2] 10800 nM | [3] 2410 nM | [10] 3030 nM | [5] 1910 nM | [6] 1210 nM | [7] 2700 nM | [8] 3820 nM | [9] 855 nM

Cc1cnc(Nc2ccc(F)cc2Cl)nc1-c1c[nH]c(C(=O)N[C@H](CO)c2cccc(Cl)c2)c1
active: [1] 20900 nM | [2] 16600 nM | [3] 23500 nM | [10] 16600 nM | [5] 16600 nM | [6] 16600 nM | [7] 18700 nM | [9] 1320 nM
